# Bioassay records (PubChem BioAssay)
# D1 agonist = human D1 receptor agonism; P21728; HEK293 T-REx D1 cells, calcium flux, agonist mode; activation, % at 2 µM; 1% of 360,000 active; AID 504660; in the data active means activation above about 30%; further: 0% is about no effect
#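 Agonism was scored from calcium flux recorded over 180 s (1 read/s) after pintool compound addition, following a 10-cycle baseline. Cells were inducible force-coupled HEK293 TREx D1, plated overnight at 30 C and loaded with no-wash calcium dye.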
# D1 potentiator = human D1 dopamine receptor positive modulation | HEK293 TREx D1 cells, calcium flux, dopamine EC20 potentiation | 0.036% of 360,000 active | P21728 | potentiation, % at 10 µM; in the data active means potentiation above about 30%; further: 0% is about no effect
# D1 antagonist = blocks dopamine activation of the human D1 receptor; P21728; HEK293 TREx D1 cells, calcium flux, dopamine EC80; active compounds read low; activity change, negative = inhibition, % at 10 µM; 3.2% of 360,000 active; AID 504652; in the data active means activity change below about -30%; further: on the % scale 0 is the no-effect control and ±100 the full control effect
#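 Tetracycline-induced HEK293 Trex D1 cells, force-coupled to calcium, dye-loaded; compounds added and read 180 s, then EC80 dopamine added and calcium flux tracked kinetically another 180 s.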
# D3 ag = agonists of human D3 dopamine receptor. P35462. D3R DiscoveRx beta-arrestin cells, luminescence, 90 min. max activation, %. 0.58% of 410,000 active; in the data active means max activation above about 30%; further: 0% is about no effect
# Target sequence (P35462 whole entry, looked up): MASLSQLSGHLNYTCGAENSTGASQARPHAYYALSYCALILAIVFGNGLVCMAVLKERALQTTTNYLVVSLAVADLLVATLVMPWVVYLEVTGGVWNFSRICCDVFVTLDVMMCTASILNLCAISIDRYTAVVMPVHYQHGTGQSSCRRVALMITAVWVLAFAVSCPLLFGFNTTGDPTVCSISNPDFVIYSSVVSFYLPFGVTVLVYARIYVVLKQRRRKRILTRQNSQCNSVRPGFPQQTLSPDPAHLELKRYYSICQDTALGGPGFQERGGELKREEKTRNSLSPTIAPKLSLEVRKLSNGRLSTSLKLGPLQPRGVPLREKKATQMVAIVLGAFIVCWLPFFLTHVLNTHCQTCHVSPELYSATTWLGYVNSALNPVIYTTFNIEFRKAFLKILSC
#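 Cells at 1500/well, incubated overnight, then treated with pinned compounds (dopamine as control) for 90 min at 37 degrees C. DiscoveRx reagent added for 30 - 60 minutes at room temperature; luminescence read.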
# DRD3 antagonist = blocks the human D3 dopamine receptor | P35462 | D3R cells, DiscoveRx beta-arrestin luminescence, antagonist mode; active compounds read low | max response, negative = inhibition, % | 2.5% of 360,000 active; in the data active means max response below about -50%; inconclusive means no clear call, values can overlap the other calls; further: on the % scale 0 is the no-effect control and ±100 the full control effect
#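 Cells expressing the human receptor were seeded at 1500 cells/well, incubated overnight at 37 degrees C in 5% CO2, then exposed to library compounds with dopamine controls for 90 minutes at 37 degrees C before luminescent detection.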
# The depositor's hits bear a star; ? = inconclusive; · = not tested or not shown; ! = not confirmed by another sample. Compounds with a hit are over-represented: about 6% of the library has one in this group of screens.
SMILES,D1 agonist,D1 potentiator,D1 antagonist,D3 ag,DRD3 antagonist
CN(Cc1ccccc1)C(=O)[C@@H]1CCCN1C(=O)[C@@H]1CCCN1C(=O)c1cccc2ccccc12,·,·,·,-5.5,-50.1*
CCOC(=O)c1c(NC(=O)CSc2cn(CCNC(=O)c3ccccc3OC)c3ccccc23)sc2c1CCC2,0.5,-0.1,34.2,-1.6,·
COc1cc(CNCC(C)C)c(Br)cc1OCC(=O)NCc1ccccc1,6.6,-0.2,-12.0,-2.1,-6.8
CCn1c(=O)c2sccc2n2c(CCCC(=O)N3CCN(c4ccc(OC)cc4)CC3)nnc12,1.1,0.9,-0.1,8.8,·
O=[N+]([O-])c1cccc(Cl)c1NCCNS(=O)(=O)c1ccc(Cl)cc1,1.3,-11.0,2.4,8.4,1.7
CC(=O)Nc1ccc(S(=O)(=O)NN=Cc2ccc(Cl)c(Cl)c2)cc1,·,·,·,11.0,-70.6*
COc1cc(OC)c(NC(=O)C(C)n2nc(-c3ccc(C)c(C)c3)ccc2=O)cc1Cl (configuration not stated),4.1,1.4,-4.0,0.7,·
COCCNCCOCCOc1ccc(Cl)c(C)c1,32.0*,-3.1,·,-20.2,-51.8*
Cc1ccc(S(=O)(=O)NC(=O)N[C@@H](C)Cc2ccccc2)cc1,·,·,·,5.7,·
Cc1nnc(NC(=O)CSc2nc3ccccc3o2)s1,1.1,5.3,-1.1,-19.2,-22.7
Cc1ccc(CSCCNS(=O)(=O)c2ccc([N+](=O)[O-])cc2)cc1,8.1,-1.8,-20.3,4.2,1.3
COc1cccc(NC(=S)N(CCCN2CCOCC2)C(C)c2cc3cccc(OC)c3o2)c1 (configuration not stated),13.7,-12.3,-68.5*,-15.1,-12.0
CCOc1ccc(CNC(=O)c2cnc3sc(N(CC)CC)nn3c2=O)cc1OC,-0.2,-4.8,-8.1,-8.0,·
Cc1cccc(N(CC(=O)NC2CCCC2)C(=O)CCCC(=O)Nc2ccccn2)c1,-0.2,3.7,-34.4*,-0.1,15.8
Cc1ccc(C(=O)C2CCN(CC(=O)Nc3ccc4c(c3)OCCO4)CC2)cc1,0.0,-7.3,-2.0,0.0,-69.6*
CCOC(=O)C1(CCOc2ccccc2)CCN(Cc2cccc3c2OCO3)CC1,4.5,-5.4,-3.2,-41.4,-60.0*
CN(C)CCn1c(C(=O)Nc2ccccc2)cc2ccccc21,3.3,-14.1,-42.9*,-7.8,0.0
Nn1c(-c2cccc(Br)c2)n[nH]c1=S,-0.3,0.2,-4.7,-14.5,-84.8*
COc1ccccc1C(=O)Nc1ccc2nc(SCC(=O)N(C)C)sc2c1,1.9,0.3,-5.6,3.2,14.0
O=C(NCCN1CCCCC1)c1ccc(Cn2c(SCc3ccc(F)cc3)nc3cccnc32)cc1,-0.1,-0.1,-32.3*,-9.0,·
Cc1cc2c(s1)c1cnn(Cc3ccc(-n4cncn4)cc3)c(=O)c1n2C,0.7,-3.4,4.8,·,·
O=C(CCN1CCN(c2ccccc2)CC1)c1ccc(Br)cc1,2.2,-17.4,-30.1*,-2.6,-59.6*
O=C(Nc1ccc(F)c(F)c1)C1CCCN(S(=O)(=O)c2cccc3nonc23)C1 (configuration not stated),33.2*!,-9.3,-13.0,-11.4,0.0
COc1ccccc1CNC(=O)C(NS(=O)(=O)c1ccc2c(c1)CCN2C(C)=O)C(C)C (configuration not stated),-1.0,1.4,-27.6,4.5,·
CN(Cc1ccccc1)c1cc(Cl)nc(N)n1,2.2,-2.0,0.6,38.4*,-9.6
SMILES,D1 agonist,D1 potentiator,D1 antagonist,D3 ag,DRD3 antagonist
Cc1cc(S(=O)(=O)NC2CCCCC2)ccc1-n1cnnn1,10.1,-4.7,-30.4*,3.3,8.9
CCCCSc1nc2sc3c(c2c(=O)n1-c1ccccc1)CCN(C)C3,2.2,8.6,11.7,-4.3,-2.0
COC(=O)c1cc(O)c(O)c(O)c1,-2.7,-1.8,-11.8,34.5*,-1.4
COc1ccc(CCNC(=O)c2ccc3c(c2)CCN3S(=O)(=O)c2ccccc2)cc1,6.2,-1.9,-8.2,6.5,·
COc1ccc(CCNC(=O)CSc2ccc3ccccc3c2)cc1OC,2.2,9.2,17.5,-22.8,12.3
CCc1cccc(-n2nnc(S(=O)(=O)c3ccc(OC)cc3)c2C)c1,24.0,-2.0,3.7,5.9,·
Cc1oc(-c2cccc(Cl)c2)nc1CS(=O)(=O)CC(=O)NCCN1CCOCC1,1.8,-0.7,-33.4*,3.8,22.6
COc1ccc(-n2nnnc2CNC(=O)c2ccc3c(c2)OCO3)cc1,1.3,-1.6,11.3,-5.5,-6.7
